ELG1 genotox = induces genotoxicity in HEK293T cells with luciferase-tagged ELG1; HEK293T ELG1-luciferase reporter, luminescence, 16 h; Potency, µM (titrated, usually from 46 µM), for the others: top-dose activity change, positive = activation, hits mostly activators; 330,000 compounds, 1.3% hits; also: % of control where 0% means no effect; nearly all actives have a fitted effect of over 60% in size
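Luminescence read-out: rising ELG1-luciferase signal, reflecting elevated ELG1 protein under genetic stress, flags genotoxic compounds. Cells were treated for 16 hr at 37 °C before ONE-Glo detection.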
NPC1 prom act = activates the NPC1 promoter; Huh7 NPC1 promoter luciferase reporter, 24 h; Potency, µM (doses to about 9.22 µM), without a hit: at the top dose activation, usual class: activators; 320,000 compounds, 2.4% hits; AID 485313; also: % of control where 0% means no effect; nearly all actives have a fitted effect of over 60% in size
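Luminescence from an NPC1 promoter-driven luciferase reporter in stably transfected Huh7 cells was measured after 24 h compound treatment at 37 °C, followed by 10 min ambient incubation with luciferase detection reagent.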
SMN2 splice up = increases expression of the SMN2 splice variant. HEK293 SMN2-luciferase splicing reporter, luminescence, 30-36 h. Potency, µM (doses to about 46.1 µM), for inactives: at the top dose activity change, positive = activation, actives largely listed as activators. 210,000 compounds, 2.8% hits; also: % of control where 0% means no effect; nearly all actives have a fitted effect of over 55% in size
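HEK293 cells carry an SMN2 […]–luciferase reporter in which exon 7 inclusion puts luciferase in frame. Cells were plated 10-12 h before compound addition, then incubated 30-36 h at 37C. ONE-Glo luminescence was read; sodium butyrate at 4.5 mM final served as control.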
ELG1 repair inh = ELG1-dependent DNA repair inhibition; HEK293T ELG1-luciferase reporter, luminescence, 16 h; DNA damage induced by 5-fluorouridine; Potency, µM (series often up to 46.1 µM), without a hit: at the highest dose activity change, negative = inhibition, actives largely listed as inhibitors; 330,000 compounds, 2.3% hits; AID 504467; also: % is scaled to controls: 0 for no effect and ±100 for the full control effect; nearly all actives have a fitted effect of over 55% in size
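Reporter activity after DNA damage by 5-fluorouridine is monitored. Compound-treated cells incubate 16 hr at 37 °C, then ONE-Glo is added for 30 min before luminescence reading.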
FLuc counter = firefly luciferase modulation, counter-screen for miR-21 project. 360,000 compounds, 6.9% hits. purified FLuc, Km substrates, luminescence inhibition. Potency, µM (series often up to 57.5 µM), for the others: at the highest dose activity change, negative = inhibition, most hits filed as inhibitors. AID 588342. P08659;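 also: plate controls were vehicle for no effect and reference inhibitor for full effect; nearly all actives have a fitted effect of over 55% in size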
Target sequence (P08659 whole entry, looked up): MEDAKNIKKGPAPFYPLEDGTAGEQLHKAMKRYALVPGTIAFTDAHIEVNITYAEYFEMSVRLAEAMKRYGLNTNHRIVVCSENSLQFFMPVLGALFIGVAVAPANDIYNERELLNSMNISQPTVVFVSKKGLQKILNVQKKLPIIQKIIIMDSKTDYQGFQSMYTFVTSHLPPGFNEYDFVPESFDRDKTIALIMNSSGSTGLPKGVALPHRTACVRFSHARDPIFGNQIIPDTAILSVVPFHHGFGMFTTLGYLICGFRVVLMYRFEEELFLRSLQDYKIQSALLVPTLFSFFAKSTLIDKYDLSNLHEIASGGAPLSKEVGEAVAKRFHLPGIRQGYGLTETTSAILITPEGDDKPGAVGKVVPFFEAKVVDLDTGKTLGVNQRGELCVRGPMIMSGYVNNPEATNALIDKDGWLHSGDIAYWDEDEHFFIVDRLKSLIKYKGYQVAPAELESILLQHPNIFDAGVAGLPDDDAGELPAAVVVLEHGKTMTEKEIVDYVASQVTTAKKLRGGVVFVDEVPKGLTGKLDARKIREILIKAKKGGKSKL
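Purified P. pyralis luciferase, 10 nM final, with Km-level 10 uM D-luciferin and 10 uM ATP in 50 mM Tris acetate pH 7.5, 10 mM Mg acetate, 0.01% Tween-20, 0.05% BSA; 6-point qHTS titration about 60 µM downward; luminescence read.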
Rab9 prom act = Rab9 promoter activation; Huh7 Rab9 promoter-luciferase reporter, luminescence, 24 h; Potency, µM (titrated, usually from 9.22 µM), for inactives: at the top dose activation, negative = inhibition, actives largely listed as activators; 320,000 compounds, 2.8% hits; also: % of control where 0% means no effect; nearly all actives have a fitted effect of over 60% in size
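Measured in stably transfected Huh7 cells bearing a Rab9 promoter–luciferase construct: 24 h compound treatment at 37 °C, followed by luminescence detection.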
The depositor's hits bear a star; ? = inconclusive; / = no result shown; [ ] = another dose, or the depositor's remark. Rows were chosen to be rich in hits. Some 9.2% of all compounds tested hit in one or more screens of this group. Calls follow the shape of the dose curve; as a rule, active = well fitted curve in the direction sought with a large enough effect; inconclusive = small, poorly fitted or top-dose-only effect, or another doubt; inactive = no such curve, though single readings can be large; an effect the other way counts as inactive or inconclusive. Potency is read from the fitted curve at half-maximal effect.

SMILES | ELG1 genotox | NPC1 prom act | SMN2 splice up | ELG1 repair inh | FLuc counter | Rab9 prom act
COc1ccc(-c2cc(C(=O)NCCCN3CCOCC3)c3ccccc3n2)cc1OC | -2% | -4% | / | 2% | -17% | 1%
CCC(=O)Nc1ccc(C(=O)COC(=O)Cc2ccsc2)cc1 | 1% | -5% | / | 17% | 11µM* | 3%
COc1ccc(OC)c(/C=N/NC(=O)c2cc3c(OC)c(OC)ccc3[nH]2)c1 | 0% | -2% | 17% | ? | 4.8µM* | 3%
O=C(COC(=O)c1cncc(Br)c1)NC12CC3CC(CC(C3)C1)C2 | 1% | / | / | 13% | / | /
CS(=O)(=O)c1cccc(C(=O)Nc2ccc3c(c2)OCCCO3)c1 | ? | ? | / | ? | 15µM* | 3.5µM*
O=C(COc1ccc([N+](=O)[O-])cc1)Nc1cccnc1 | -2% | -1% | / | 4% | -11% | 2%
Cc1ccc(Cl)cc1N(C)C(=O)c1cc2c(Cl)nc3ccccc3c2s1 | / | / | 3% | / | ? | /
CC(C)n1c(SCC(=O)Nc2nc3c(s2)CCCC3)nc2c1c(=O)n(C)c(=O)n2C | -11% | -1% | -69% | 18µM* | 8% | -6%
COc1ccc(-c2cn(Cc3cccc(OC)c3)nn2)cc1 | -1% | 21% | / | ? | ? | 6%
CC(=O)Nc1sc(N/N=C\c2ccco2)nc1-c1cccs1 | 2% | -2% | -11% | -2% | 17µM* | 16%
CC(=O)N(C)c1ccc(NC(=O)Nc2ccccc2C)cc1 | 21µM* | ? | 13µM* | ? | 12µM* | 2.8µM*
Cc1ccc(C(=O)COC(=O)c2cnccn2)cc1 | 1% | 6% | 4% | 8% | 6.7µM* | 2%
CCSC1(SCC)N=C(N)C2(C#N)C(c3ccccc3)NC3=C(CCC3)C12C#N (stereo not drawn) | -3% | 6% | 20% | 16% | -1% | 8%
COc1cccc(/C=N/NC(=O)c2ccc3nc[nH]c3c2)c1 | 1% | 4% | / | ? | 15µM* | 2%
C/C(=N\Nc1nc(N)cc(Cl)n1)c1cccc([N+](=O)[O-])c1 | 0% | 21% | -5% | 18% | ? | 15%
COc1ccc(C(=O)N2CCC[C@@]3(CCN(C(=O)Nc4ccccc4)C3)C2)cc1 | / | / | -8% | / | / | /
CC(C)c1nn2c(=O)cc(COC(=O)c3cccs3)nc2s1 | / | / | / | / | 11µM* | /
CN(Cc1ccccc1)C1=CC(=[N+]2CCCC2)CC(C)(C)C1 | -11% | -35% | / | 0.26µM* | 3% | -41%
CCN1CCc2c(sc(NC(=S)NC(=O)c3ccccc3)c2C#N)C1 | 3% | -2% | -1% | 2% | -9% | 3%
COc1ccc(-c2csc(N(CCCN(C)C)C(=O)c3ccccc3F)n2)cc1 | 0% | -2% | / | -8% | 1% | -2%
O=C(NCCC1=CCCCC1)c1ccc(CN2CCOCC2)cc1 | ? | 2.8µM* | 13µM* | ? | 24µM* | 1.4µM*
CCOc1ccccc1-n1nnc(-c2nsc(NC(=O)c3ccc(C)cc3)n2)c1C | / | / | / | / | -1% | /
Cc1cccc(N2CCN(C(=O)c3c4c(nc5ccccc35)C(=O)N(C3CCCCC3)C4)CC2)c1C | / | / | / | / | -3% | /
O=C(O)CCC(=O)N1CCc2cc(S(=O)(=O)NCc3ccc(Cl)cc3)ccc21 | 1% | 0% | / | 2% | 1% | 1%
CCN(CC)S(=O)(=O)c1cccc(NC(=O)Nc2cccc(C(F)(F)F)c2)c1 | -10% | 2% | -45% | 13µM* | -18% | 2%
SMILES | ELG1 genotox | NPC1 prom act | SMN2 splice up | ELG1 repair inh | FLuc counter | Rab9 prom act
CCC(C)NC(=O)c1cn(CC)c2ccc(S(=O)(=O)N3CCCCCC3)cc2c1=O (stereo not drawn) | -4% | -4% | / | 6.5µM* | 2% | 8%
COc1cc(OC)cc(-c2cc3nc4c(c(N5CCN(c6ncccn6)CC5)n3n2)CCCC4)c1 | -1% | 16% | -16% | 15µM* | -23% | 14%
CCN(C(=O)c1cccc(Br)c1)c1ccccc1 | 2% | -2% | -1% | -7% | 0% | 2%
Cc1ccc(NC(=S)NNC(C)(C)C)cc1 | -7% | 11% | / | -3% | ? | 17%
COc1ccccc1N=c1sc2ccccc2n1C | 6% | 0% | -25% | 12% | -7% | -2%
CCOc1ccc(C(=O)NCCN(C)C)cc1 | 4% | -3% | 11% | 17% | 4%[2.3 µM] | 2%
COc1cc(/C=N\Nc2nc3ccccc3[nH]2)cc(OC)c1OC | -2% | -3% | -24% | -2% | 11µM* | -6%
CS(=O)(=O)c1ccc(-c2csc(N3CCC(C(N)=O)CC3)n2)cc1 | / | / | / | / | -9% | /
COc1ccc(-c2cc(-c3ccc(OC)c(OC)c3)n[nH]2)c(O)c1 | 5.8µM* | ? | 22µM* | ? | 5.4µM* | ?
N#CCSc1nc2cc(C(=O)N3CCCC3)ccc2c(=O)n1Cc1ccccc1 | -6% | -3% | 19% | ? | 4% | 4%
CCOC(=O)C1=C(C)C/C(=N\NC(=O)c2ccccc2O)CC1 | 26% | ? | / | ? | 7.6µM* | ?
Cc1cc2oc(C(=O)Nc3cccc(-c4nc5ccccc5o4)c3)c(C)c2cc1C | / | / | / | / | 2% | /
Cc1ccccc1NC(=O)c1cccc(S(=O)(=O)N2CCCCC2)c1 | -7% | 0% | / | 2% | 0% | 12%
COc1ccccc1OCC(=O)Nc1nc(-c2ccc(Br)cc2)ns1 | / | / | / | / | -17% | /
COc1ccc(C(CNC(=O)c2cccc(NS(=O)(=O)c3ccc(C)c(F)c3)c2)N2CCOCC2)cc1 (stereo not drawn) | -3% | -4% | / | -21% | 0% | -2%
CCCNC(=O)c1ccc2c(c1)N=C(C)c1c(C)ccc(C)c1S2 | / | / | 4µM* | / | ? | /

High-throughput results: PubChem, National Center for Advancing Translational Sciences (NCATS)
